Laboratory results: PubChem BioAssay AID1540 (National Center for Advancing Translational Sciences (NCATS), 2009)
“And” between values parts separate entries of the source, which are not always exact repeats. Equal entries are not always repeated. Records with an inconclusive call do not appear. The source made the active and inactive calls. Calls follow the shape of the dose curve; as a rule, active = well fitted activation curve with a large enough effect; inconclusive = small, poorly fitted or top-dose-only effect, or effect the other way; inactive = flat fitted curve, though single readings scatter.

target: Pyruvate kinase PKM (Homo sapiens) (UniProt P14618); assay: Secondary assay for Activators of Human Pyruvate Kinase M2 isoform; conditions: purified hPK-M2, LDH-coupled NADH fluorescence kinetic; series mostly up to 57.5 µM
Sequence (P14618 whole entry, looked up, canonical isoform): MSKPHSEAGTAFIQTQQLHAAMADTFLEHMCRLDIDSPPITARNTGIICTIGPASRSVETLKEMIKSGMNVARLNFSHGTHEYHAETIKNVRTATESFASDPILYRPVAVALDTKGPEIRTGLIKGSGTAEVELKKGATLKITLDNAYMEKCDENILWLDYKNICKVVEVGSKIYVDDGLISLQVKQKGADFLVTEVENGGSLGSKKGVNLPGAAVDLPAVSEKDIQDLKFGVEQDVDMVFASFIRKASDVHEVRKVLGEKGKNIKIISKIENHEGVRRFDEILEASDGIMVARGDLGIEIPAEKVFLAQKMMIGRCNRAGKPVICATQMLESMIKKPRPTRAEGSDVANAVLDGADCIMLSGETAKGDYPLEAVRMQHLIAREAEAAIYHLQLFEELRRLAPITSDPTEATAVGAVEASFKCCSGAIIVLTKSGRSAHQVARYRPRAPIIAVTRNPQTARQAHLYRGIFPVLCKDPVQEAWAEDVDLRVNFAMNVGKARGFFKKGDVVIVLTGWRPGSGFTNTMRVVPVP
From the text: Confirmatory assay NIH Chemical Genomics Center [NCGC] Matthew G. Vander Heiden, M.D., Ph.D. [Harvard Medical School, 77 Avenue Louis Pasteur, Boston, MA 02115] NCGC Assay Overview: Human pyruvate kinase muscle 2 (hPK-M2)enzyme was supplied as a highly purified (>95% pure) preparation from Harvard Medical School and a secondary assay was used to evaluate compounds. This assay couples the formation of pyruvate from hPK-M2 using lactate dehydrogenase (LDH) and NADH. The depletion of NADH is followed in a fluorescent-based kinetic assay that follows the formation of pyruvate to lactate, as catalyzed LDH (described by Hannaert et al., 2002)1 Pyruvate kinase substrates, PEP and ADP, were present in the assay at 0.1 mM and 4 mM respectively. In this kinetic assay initial rates were determined by following the fluorescence of NADH depletion.
NCGC Assay Protocol Summary: Three uL of substrate mix (final concentration, 50 mM Tris-Cl pH 8.0, 200 mM KCl, 15 mM MgCl2, 0.1 mM PEP, 4.0 mM ADP, and 0.2 mM NADH) was dispensed into black-solid 1536 well plates. 23 nL of compounds were delivered by a pin tool and 1 uL of enzyme mix (final concentrations, 10 nM hPK-M2 and 1 uM of LDH) was added. Plates were immediately placed in ViewLux (Perkin Elmer) and NADH fluorescence was determined at 30 second exposure intervals for between 3 and 6 minutes. Data were normalized to the uninhibited and EC100 activation using known activators such as fructose-bis-phosphate.

| SMILES | Potency |
| --- | --- |
| O=S(=O)(c1ccc2c(c1)OCCO2)N1CCN(S(=O)(=O)c2ccccn2)CC1 | 2820 nM (active) |
| CC(O)c1cc2c(s1)c1cnn(Cc3ccccc3F)c(=O)c1n2C (stereo not given) | 398 nM (active) |
| CC(=O)Nc1cccc(S(=O)(=O)N2CCCN(S(=O)(=O)c3ccc4c(c3)OCCO4)CC2)c1 | 819 nM (active) |
| CC1(C)CCc2cc(S(=O)(=O)N3CCN(S(=O)(=O)c4c(F)cccc4F)CC3)ccc2O1 | 5.01 µM (active) and 631 nM (active) |
| O=S(=O)(c1ccc2c(c1)OCCO2)N1CCN(S(=O)(=O)c2cccc[n+]2[O-])CC1 | 4470 nM (active) |
| COCCCc1cc(F)c(S(=O)(=O)N2CCN(S(=O)(=O)c3ccc4c(c3)OCCO4)CC2)cc1F | 3160 nM (active) |
| O=C(O)c1cc(F)c(S(=O)(=O)N2CCN(S(=O)(=O)c3ccc4c(c3)OCCO4)CC2)cc1F | 31600 nM (active) |
| Cn1c2cc([N+](=O)[O-])sc2c2cnn(Cc3ccccc3F)c(=O)c21 | 251 nM (active) |
| O=S(=O)(c1ccc(Cl)cc1)N1CCN(S(=O)(=O)c2ccc3c(c2)OCCO3)CC1 | 1120 nM (active) |
| Cn1c2ccsc2c2cnn(Cc3ccc(F)cc3)c(=O)c21 | 562 nM (active) |
| CC(=O)Nc1cccc(S(=O)(=O)N2CCN(S(=O)(=O)c3c(F)cccc3F)CC2)c1 | 14600 nM (active) |
| Cc1cc2c(s1)c1cnn(Cc3c(F)cccc3Cl)c(=O)c1n2C | 158 nM (active) |
| Nc1cc(S(=O)(=O)N2CCN(S(=O)(=O)c3ccc4c(c3)OCCO4)CC2)ccn1 | inactive |
| Cn1c2cc(CO)sc2c2cnn(Cc3ccccc3F)c(=O)c21 | 141 nM (active) |
| C=Cc1cc(F)c(S(=O)(=O)N2CCN(S(=O)(=O)c3ccc4c(c3)OCCO4)CC2)cc1F | 2000 nM (active) |
| Nc1ccc(S(=O)(=O)N2CCCN(S(=O)(=O)c3ccc4c(c3)OCCO4)CC2)cc1 | 366 nM (active) |
| CCn1c2cc(C)sc2c2cnn(Cc3ccccc3F)c(=O)c21 | 5010 nM (active) |
| Nc1cccc(S(=O)(=O)N2CCN(S(=O)(=O)c3c(F)cccc3F)CC2)c1 | 206 nM (active) |
| Cc1cc2c(s1)c1cnn(Cc3cccc(F)c3)c(=O)c1n2C | 1260 nM (active) |
| Cn1c2ccsc2c2cnn(Cc3ccccc3F)c(=O)c21 | 2510 nM (active) |

| SMILES | Potency |
| --- | --- |
| Cc1cc2c(s1)c1cnn(Cc3ccc(C(F)(F)F)cc3)c(=O)c1n2C | 2240 nM (active) |
| CCOC(=O)CCc1cc(F)c(S(=O)(=O)N2CCN(S(=O)(=O)c3ccc4c(c3)OCCO4)CC2)cc1F | 10000 nM (active) |
| Cn1c2cc(S(C)(=O)=O)sc2c2cnn(Cc3ccccc3F)c(=O)c21 | 447 nM (active) |
| COc1ccc(S(=O)(=O)N2CCN(S(=O)(=O)c3ccc(OC)cc3)CC2)cc1 | 398 nM (active) and 282 nM (active) |
| O=S(=O)(c1ccc2c(c1)OCCCO2)N1CCN(S(=O)(=O)c2c(F)cccc2F)CC1 | 501 nM (active) |
| COc1cccc(Cn2ncc3c4sc(S(C)=O)cc4n(C)c3c2=O)c1 (stereo not given) | 146 nM (active) |
| O=S(=O)(c1ccc2c(c1)OCCO2)N1CCN(S(=O)(=O)c2cc(F)c(F)cc2F)CC1 | 562 nM (active) |
| O=S(=O)(c1ccc2c(c1)OCCO2)N1CCN(S(=O)(=O)c2ccccc2F)CC1 | 316 nM (active) |
| O=C(O)Cc1cc(F)c(S(=O)(=O)N2CCN(S(=O)(=O)c3ccc4c(c3)OCCO4)CC2)cc1F | 14100 nM (active) |
| Cc1cc2c(s1)c1cnn(Cc3cccc(F)c3F)c(=O)c1n2C | 501 nM (active) |
| Nc1ccc(S(=O)(=O)N2CCN(S(=O)(=O)c3ccc4c(c3)OCCO4)CC2)cc1 | 163 nM (active) |
| Nc1ccc(S(=O)(=O)N2CCN(S(=O)(=O)c3c(F)cccc3F)CC2)cc1 | 410 nM (active) |
| O=S(=O)(c1ccc2c(c1)OCCO2)N1CCN(S(=O)(=O)c2c(F)cccc2F)CC1 | 1 µM (active) and 562 nM (active) |
| CCCc1cc(F)c(S(=O)(=O)N2CCN(S(=O)(=O)c3ccc4c(c3)OCCO4)CC2)cc1F | 8910 nM (active) |
| Nc1cccc(S(=O)(=O)N2CCN(S(=O)(=O)c3ccc4c(c3)OCCO4)CC2)c1 | 146 nM (active) |
| CSc1cc2c(s1)c1cnn(Cc3cccc(O)c3)c(=O)c1n2C | 65.1 nM (active) |
| COc1cc(F)c(S(=O)(=O)N2CCCN(S(=O)(=O)c3ccc(NC(C)=O)cc3)CC2)c(F)c1 | 6510 nM (active) |
| COc1cccc(S(=O)(=O)N2CCN(S(=O)(=O)c3ccc4c(c3)OCCO4)CC2)c1 | 562 nM (active) |
| C=CCc1cc(F)c(S(=O)(=O)N2CCN(S(=O)(=O)c3ccc4c(c3)OCCO4)CC2)cc1F | 2000 nM (active) |
| Cc1cc2c(s1)c1cnn(Cc3c(F)cccc3F)c(=O)c1n2C | 141 nM (active) |
